What was measured:
Assay in all cases: DAPPL (digital affinity profiling via proximity ligation, sequencing); 10 mM Tris-HCl pH 7.5, 50 mM NaCl, 1 mM DTT, 4% glycerol, room temperature, 30 min; GST-TFs on glutathione beads, 16-mer random dsDNA library, 0.1% formaldehyde crosslink after washing; high values mean tight binding
Details in all cases: protein: recombinant; tags: N-terminal GST; dsDNA, one strand shown
FLI1 = biological target: T1, FLI1 (Homo sapiens, UniProt Q01543 1-452)
T1 sequence: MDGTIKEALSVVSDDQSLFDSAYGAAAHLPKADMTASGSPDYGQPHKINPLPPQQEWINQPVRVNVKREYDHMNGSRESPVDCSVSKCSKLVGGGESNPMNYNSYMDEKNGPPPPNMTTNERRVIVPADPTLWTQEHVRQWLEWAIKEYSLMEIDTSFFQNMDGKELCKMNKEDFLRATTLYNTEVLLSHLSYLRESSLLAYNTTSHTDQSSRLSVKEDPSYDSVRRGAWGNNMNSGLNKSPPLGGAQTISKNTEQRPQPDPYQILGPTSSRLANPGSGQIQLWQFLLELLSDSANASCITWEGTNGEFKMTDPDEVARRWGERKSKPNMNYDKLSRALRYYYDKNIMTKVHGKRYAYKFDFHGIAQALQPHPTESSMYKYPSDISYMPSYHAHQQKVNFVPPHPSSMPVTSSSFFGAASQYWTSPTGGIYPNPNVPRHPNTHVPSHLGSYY
How it was run: (§1)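 Human transcription factors carrying a GST fusion were produced in yeast, bound to glutathione beads, tagged with DNA barcodes and pooled together with a tag-only sample. Each pool was held with 200 nmole of a random double-stranded 16-mer DNA library in Tris/NaCl/DTT/glycerol buffer for 30 min at room temperature, then washed, crosslinked in 0.1% formaldehyde, proximity-ligated with BsaI/T4 ligase (1 h, 37 °C), PCR-amplified and sequenced on an Illumina NextSeq500. Binding signal is the read frequency of each hexamer for a given factor divided by its frequency in the tag-only sample.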

GABPA = biological target: T2, GABPA (Homo sapiens, UniProt Q06546 1-454)
T2 sequence: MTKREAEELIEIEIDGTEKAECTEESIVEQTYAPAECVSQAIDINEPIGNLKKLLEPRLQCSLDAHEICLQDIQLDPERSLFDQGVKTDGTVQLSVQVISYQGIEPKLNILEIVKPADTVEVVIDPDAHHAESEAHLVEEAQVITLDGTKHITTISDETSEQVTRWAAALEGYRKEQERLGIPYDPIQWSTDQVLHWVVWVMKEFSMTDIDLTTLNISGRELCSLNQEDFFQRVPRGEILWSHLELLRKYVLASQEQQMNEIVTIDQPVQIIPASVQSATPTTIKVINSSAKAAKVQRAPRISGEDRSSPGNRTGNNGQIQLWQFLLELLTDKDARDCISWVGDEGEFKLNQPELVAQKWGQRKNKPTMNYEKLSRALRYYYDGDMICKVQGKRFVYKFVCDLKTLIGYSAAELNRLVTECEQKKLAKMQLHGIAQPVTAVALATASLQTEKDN
How it was run: as §1

ERG = biological target: T3, ERG (Homo sapiens, UniProt P11308 1-479)
T3 sequence: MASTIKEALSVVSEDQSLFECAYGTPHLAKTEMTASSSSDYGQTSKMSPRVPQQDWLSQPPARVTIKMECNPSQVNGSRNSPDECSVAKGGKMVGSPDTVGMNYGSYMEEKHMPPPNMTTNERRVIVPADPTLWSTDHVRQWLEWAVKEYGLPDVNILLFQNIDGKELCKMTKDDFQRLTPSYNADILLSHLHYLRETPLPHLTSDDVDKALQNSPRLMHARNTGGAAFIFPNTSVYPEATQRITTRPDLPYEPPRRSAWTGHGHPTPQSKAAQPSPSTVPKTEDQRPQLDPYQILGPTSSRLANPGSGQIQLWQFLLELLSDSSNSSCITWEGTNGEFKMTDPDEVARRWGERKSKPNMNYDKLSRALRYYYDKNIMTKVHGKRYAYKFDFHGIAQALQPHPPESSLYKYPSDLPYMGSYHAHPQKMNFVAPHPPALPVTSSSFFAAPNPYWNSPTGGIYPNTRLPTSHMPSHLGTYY
How it was run: as §1

ELF1 = ELF1 (Homo sapiens, UniProt P32519 1-619)
How it was run: as §1

EHF = biological target: T4, EHF (Homo sapiens, UniProt Q9NZC4 1-300)
T4 sequence: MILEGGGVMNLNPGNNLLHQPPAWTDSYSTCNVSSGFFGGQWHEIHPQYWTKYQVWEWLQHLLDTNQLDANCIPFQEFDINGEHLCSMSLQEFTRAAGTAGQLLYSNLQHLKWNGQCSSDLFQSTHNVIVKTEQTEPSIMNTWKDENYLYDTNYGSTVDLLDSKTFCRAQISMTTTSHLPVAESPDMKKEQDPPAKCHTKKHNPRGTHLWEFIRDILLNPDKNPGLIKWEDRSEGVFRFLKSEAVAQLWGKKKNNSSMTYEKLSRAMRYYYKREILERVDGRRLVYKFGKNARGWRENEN
How it was run: as §1

SPI1 = SPI1 (Homo sapiens, UniProt P17947 1-270)
How it was run: as §1

SPIB = SPIB (Homo sapiens, UniProt Q01892 1-262)
How it was run: as §1

ELK3 = biological target: T5, ELK3 (Homo sapiens, UniProt P41970 1-407)
T5 sequence: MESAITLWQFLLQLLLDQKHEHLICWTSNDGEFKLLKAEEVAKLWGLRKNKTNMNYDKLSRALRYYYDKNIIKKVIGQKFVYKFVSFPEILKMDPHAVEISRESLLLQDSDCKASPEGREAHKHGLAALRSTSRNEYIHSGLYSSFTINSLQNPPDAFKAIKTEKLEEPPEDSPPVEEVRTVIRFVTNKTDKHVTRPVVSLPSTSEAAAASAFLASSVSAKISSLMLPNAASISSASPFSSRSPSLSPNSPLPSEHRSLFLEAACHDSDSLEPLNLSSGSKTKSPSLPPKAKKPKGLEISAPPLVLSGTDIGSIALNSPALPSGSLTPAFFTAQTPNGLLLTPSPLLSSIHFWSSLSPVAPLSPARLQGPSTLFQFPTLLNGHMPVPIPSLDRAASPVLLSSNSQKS
How it was run: as §1

FEV = biological target: T6, FEV (Homo sapiens, UniProt Q99581 1-238)
T6 sequence: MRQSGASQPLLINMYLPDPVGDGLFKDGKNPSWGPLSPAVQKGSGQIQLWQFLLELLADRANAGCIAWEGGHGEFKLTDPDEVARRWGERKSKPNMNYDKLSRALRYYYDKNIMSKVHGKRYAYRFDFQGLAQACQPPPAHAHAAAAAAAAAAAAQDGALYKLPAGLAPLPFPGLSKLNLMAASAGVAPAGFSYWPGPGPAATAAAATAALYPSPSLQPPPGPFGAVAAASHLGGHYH
How it was run: as §1

ETV5 = ETV5 (Homo sapiens, UniProt P41161 1-510)
How it was run: as §1

SPIC = biological target: T7, SPIC (Homo sapiens, UniProt Q8N5J4 1-248)
T7 sequence: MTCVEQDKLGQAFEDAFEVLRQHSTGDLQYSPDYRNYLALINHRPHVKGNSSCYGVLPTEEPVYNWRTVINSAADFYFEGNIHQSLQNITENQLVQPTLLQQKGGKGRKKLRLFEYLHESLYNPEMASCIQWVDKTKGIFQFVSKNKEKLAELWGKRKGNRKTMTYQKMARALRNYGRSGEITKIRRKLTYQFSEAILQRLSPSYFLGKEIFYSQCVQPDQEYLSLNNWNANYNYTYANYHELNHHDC
How it was run: as §1

ELF4 = ELF4 (Homo sapiens, UniProt Q99607 1-663)
How it was run: as §1

ERF = biological target: T8, ERF (Homo sapiens, UniProt P50548 1-548)
T8 sequence: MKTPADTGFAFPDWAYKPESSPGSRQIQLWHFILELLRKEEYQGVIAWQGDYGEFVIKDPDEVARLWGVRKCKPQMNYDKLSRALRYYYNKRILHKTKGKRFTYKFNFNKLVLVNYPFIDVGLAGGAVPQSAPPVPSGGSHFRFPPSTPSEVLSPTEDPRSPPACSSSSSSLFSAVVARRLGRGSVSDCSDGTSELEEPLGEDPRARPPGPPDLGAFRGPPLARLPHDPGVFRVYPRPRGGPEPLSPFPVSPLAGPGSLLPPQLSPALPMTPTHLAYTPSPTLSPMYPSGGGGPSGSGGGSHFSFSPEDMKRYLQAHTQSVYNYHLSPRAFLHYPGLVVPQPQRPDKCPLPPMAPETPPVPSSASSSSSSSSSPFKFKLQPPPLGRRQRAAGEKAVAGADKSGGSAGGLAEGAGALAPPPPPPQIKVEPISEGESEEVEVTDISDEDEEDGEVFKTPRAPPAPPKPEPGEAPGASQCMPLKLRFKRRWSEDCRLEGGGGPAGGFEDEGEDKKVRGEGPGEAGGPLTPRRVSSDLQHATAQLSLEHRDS
How it was run: as §1

ETV3L = biological target: T9, ETV3L (Homo sapiens, UniProt Q6ZN32 1-361)
T9 sequence: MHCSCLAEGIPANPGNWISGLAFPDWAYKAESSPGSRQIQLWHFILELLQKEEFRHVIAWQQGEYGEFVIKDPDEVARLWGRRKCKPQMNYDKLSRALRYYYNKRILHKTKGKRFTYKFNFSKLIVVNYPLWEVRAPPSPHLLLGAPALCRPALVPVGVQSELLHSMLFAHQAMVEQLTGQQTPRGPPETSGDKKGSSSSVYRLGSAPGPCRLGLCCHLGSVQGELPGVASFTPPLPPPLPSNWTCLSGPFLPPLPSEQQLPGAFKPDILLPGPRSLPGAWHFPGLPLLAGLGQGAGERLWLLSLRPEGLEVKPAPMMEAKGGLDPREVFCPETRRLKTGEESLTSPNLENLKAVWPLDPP
How it was run: as §1

ETS2 = biological target: T10, ETS2 (Homo sapiens, UniProt P15036 1-469)
T10 sequence: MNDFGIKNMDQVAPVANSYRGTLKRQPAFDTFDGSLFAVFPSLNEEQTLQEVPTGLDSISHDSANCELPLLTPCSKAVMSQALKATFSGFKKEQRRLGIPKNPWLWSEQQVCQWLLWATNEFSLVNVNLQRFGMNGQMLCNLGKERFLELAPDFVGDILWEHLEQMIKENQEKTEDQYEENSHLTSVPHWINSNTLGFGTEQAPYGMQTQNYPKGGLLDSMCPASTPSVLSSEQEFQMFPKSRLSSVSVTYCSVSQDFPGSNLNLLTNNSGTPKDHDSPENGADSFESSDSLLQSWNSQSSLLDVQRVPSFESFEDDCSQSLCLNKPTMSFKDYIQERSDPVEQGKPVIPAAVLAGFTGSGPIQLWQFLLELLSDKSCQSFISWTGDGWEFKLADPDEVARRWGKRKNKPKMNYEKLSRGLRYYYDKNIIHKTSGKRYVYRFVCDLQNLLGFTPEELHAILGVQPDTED
How it was run: as §1

ETV6 = ETV6 (Homo sapiens, UniProt P41212 1-452)
How it was run: as §1

ETV1 = ETV1 (Homo sapiens, UniProt P50549 1-477)
How it was run: as §1

SPDEF = biological target: T11, SPDEF (Homo sapiens, UniProt O95238 1-335)
T11 sequence: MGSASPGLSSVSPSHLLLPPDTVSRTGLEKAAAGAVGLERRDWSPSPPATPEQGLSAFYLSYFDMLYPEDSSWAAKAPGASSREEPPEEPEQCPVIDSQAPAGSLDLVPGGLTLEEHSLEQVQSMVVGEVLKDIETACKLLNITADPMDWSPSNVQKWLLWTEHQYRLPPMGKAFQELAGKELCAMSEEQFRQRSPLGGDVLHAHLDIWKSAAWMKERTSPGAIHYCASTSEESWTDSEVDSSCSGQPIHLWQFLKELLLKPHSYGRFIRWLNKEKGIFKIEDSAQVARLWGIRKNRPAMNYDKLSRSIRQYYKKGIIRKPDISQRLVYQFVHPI
How it was run: as §1

Sequence of SPIB (Q01892 whole entry): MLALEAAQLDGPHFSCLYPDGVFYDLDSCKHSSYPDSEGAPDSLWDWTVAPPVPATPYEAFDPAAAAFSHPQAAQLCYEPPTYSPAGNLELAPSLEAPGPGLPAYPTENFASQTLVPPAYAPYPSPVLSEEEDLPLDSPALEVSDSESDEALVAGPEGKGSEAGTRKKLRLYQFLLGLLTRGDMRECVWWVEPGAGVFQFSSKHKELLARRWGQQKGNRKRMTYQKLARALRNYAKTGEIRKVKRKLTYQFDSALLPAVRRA
Sequence of ELF1 (P32519 whole entry): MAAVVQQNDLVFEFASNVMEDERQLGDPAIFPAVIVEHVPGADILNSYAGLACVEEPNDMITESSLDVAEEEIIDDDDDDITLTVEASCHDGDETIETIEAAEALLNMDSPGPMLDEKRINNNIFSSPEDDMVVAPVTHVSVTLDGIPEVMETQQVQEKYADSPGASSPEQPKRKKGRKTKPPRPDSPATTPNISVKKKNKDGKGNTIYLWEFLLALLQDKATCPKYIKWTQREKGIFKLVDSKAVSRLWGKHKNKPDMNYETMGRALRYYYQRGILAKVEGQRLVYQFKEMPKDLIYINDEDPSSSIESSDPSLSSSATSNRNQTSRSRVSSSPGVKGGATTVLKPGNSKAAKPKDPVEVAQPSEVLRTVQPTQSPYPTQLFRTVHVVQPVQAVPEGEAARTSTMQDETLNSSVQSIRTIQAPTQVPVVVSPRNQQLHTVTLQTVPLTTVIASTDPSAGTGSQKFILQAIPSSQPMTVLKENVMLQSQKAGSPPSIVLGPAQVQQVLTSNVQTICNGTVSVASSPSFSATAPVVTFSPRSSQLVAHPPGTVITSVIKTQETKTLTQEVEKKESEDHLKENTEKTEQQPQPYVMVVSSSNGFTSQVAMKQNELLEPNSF
Sequence of ETV5 (P41161 whole entry): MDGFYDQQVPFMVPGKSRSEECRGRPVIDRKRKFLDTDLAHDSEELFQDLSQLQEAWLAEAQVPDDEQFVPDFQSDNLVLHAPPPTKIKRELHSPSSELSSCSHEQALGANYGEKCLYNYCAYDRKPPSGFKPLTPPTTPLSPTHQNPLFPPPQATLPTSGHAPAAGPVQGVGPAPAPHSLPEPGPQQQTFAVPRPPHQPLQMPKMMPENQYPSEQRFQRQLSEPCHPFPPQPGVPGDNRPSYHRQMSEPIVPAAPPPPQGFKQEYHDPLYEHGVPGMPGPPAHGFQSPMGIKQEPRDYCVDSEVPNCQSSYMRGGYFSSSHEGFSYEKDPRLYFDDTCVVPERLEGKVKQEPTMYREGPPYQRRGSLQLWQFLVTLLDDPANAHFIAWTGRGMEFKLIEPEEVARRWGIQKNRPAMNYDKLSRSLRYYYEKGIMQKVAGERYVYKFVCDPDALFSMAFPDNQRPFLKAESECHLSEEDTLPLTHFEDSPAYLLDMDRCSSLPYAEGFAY
Sequence of ELF4 (Q99607 whole entry): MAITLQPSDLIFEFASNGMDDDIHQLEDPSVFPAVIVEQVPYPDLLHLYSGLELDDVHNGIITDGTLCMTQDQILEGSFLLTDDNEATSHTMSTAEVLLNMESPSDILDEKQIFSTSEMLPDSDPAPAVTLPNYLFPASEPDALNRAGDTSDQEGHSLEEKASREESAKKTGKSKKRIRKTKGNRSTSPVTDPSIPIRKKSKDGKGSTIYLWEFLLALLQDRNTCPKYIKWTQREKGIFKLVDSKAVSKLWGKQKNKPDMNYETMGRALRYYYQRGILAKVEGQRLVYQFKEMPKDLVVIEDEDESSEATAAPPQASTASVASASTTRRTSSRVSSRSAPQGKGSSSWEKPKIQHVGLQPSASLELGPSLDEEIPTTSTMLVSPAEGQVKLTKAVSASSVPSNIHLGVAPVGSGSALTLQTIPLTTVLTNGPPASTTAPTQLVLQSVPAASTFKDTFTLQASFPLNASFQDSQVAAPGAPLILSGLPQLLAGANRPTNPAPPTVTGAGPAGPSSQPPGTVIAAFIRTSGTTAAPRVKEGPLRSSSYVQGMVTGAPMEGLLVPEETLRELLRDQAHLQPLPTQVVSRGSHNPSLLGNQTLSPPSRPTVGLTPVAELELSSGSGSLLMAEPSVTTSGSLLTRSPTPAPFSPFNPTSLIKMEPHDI
Sequence of ETV1 (P50549 whole entry): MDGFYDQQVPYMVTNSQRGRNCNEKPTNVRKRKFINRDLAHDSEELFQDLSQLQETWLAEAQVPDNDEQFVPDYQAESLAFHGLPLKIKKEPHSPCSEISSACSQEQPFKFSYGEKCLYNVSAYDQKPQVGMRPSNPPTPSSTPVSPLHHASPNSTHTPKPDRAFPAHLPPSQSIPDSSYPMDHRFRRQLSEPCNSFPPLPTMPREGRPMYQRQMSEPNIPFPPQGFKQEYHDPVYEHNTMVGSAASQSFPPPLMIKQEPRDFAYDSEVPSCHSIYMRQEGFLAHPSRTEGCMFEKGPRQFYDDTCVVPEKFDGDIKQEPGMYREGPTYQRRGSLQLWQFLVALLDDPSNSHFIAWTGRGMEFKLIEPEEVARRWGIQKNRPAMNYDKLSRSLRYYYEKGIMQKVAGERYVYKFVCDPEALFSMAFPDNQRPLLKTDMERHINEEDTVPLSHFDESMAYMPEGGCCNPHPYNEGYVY
Sequence of ETV6 (P41212 whole entry): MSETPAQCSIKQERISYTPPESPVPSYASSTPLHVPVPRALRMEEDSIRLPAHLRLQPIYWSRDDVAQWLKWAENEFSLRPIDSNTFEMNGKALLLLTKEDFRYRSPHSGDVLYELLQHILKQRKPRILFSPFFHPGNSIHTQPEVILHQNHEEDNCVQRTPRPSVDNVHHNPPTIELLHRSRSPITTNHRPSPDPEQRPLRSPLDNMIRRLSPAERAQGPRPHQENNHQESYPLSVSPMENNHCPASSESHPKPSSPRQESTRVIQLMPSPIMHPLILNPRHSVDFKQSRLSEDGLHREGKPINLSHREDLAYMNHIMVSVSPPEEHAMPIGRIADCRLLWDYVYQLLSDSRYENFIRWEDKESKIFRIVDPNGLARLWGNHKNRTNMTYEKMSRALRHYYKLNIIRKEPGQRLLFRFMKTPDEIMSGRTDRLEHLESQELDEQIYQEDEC

| Sequence | binding signal (FLI1) | binding signal (GABPA) | binding signal (ERG) | binding signal (ELF1) | binding signal (EHF) | binding signal (SPI1) | binding signal (SPIB) | binding signal (ELK3) | binding signal (FEV) | binding signal (ETV5) | binding signal (SPIC) | binding signal (ELF4) | binding signal (ERF) | binding signal (ETV3L) | binding signal (ETS2) | binding signal (ETV6) | binding signal (ETV1) | binding signal (SPDEF) |
| --- | --- | --- | --- | --- | --- | --- | --- | --- | --- | --- | --- | --- | --- | --- | --- | --- | --- | --- |
| CAGCTA | 1.1 fold enrichment (6-mer frequency, TF over GST control) | 1.06 fold enrichment (6-mer frequency, TF over GST control) | 1.03 fold enrichment (6-mer frequency, TF over GST control) | 1.07 fold enrichment (6-mer frequency, TF over GST control) | 1.05 fold enrichment (6-mer frequency, TF over GST control) | 1.03 fold enrichment (6-mer frequency, TF over GST control) | 1.04 fold enrichment (6-mer frequency, TF over GST control) | 1.02 fold enrichment (6-mer frequency, TF over GST control) | 1.02 fold enrichment (6-mer frequency, TF over GST control) | 1.01 fold enrichment (6-mer frequency, TF over GST control) | 1.07 fold enrichment (6-mer frequency, TF over GST control) | 1.03 fold enrichment (6-mer frequency, TF over GST control) | 1.08 fold enrichment (6-mer frequency, TF over GST control) | 1.05 fold enrichment (6-mer frequency, TF over GST control) | 1.06 fold enrichment (6-mer frequency, TF over GST control) | 1.01 fold enrichment (6-mer frequency, TF over GST control) |  |  |
| TGTGGT | 1.08 fold enrichment (6-mer frequency, TF over GST control) | 1.09 fold enrichment (6-mer frequency, TF over GST control) | 1.07 fold enrichment (6-mer frequency, TF over GST control) | 1.01 fold enrichment (6-mer frequency, TF over GST control) | 1.08 fold enrichment (6-mer frequency, TF over GST control) | 1.05 fold enrichment (6-mer frequency, TF over GST control) | 1.16 fold enrichment (6-mer frequency, TF over GST control) |  |  | 1.04 fold enrichment (6-mer frequency, TF over GST control) | 1.02 fold enrichment (6-mer frequency, TF over GST control) | 1.04 fold enrichment (6-mer frequency, TF over GST control) | 1.06 fold enrichment (6-mer frequency, TF over GST control) | 1.04 fold enrichment (6-mer frequency, TF over GST control) | 1.05 fold enrichment (6-mer frequency, TF over GST control) |  | 1.01 fold enrichment (6-mer frequency, TF over GST control) | 1.07 fold enrichment (6-mer frequency, TF over GST control) |

Source: article PMC7862700, “An all-to-all approach to the identification of sequence-specific readers for epigenetic DNA modifications on cytosine”
